Assay [1] in a line: Confirmatory qHTS to identify inhibitors of SARS-CoV-2 cell entry (AID 1645844). Also: nearly all actives have a fitted effect of over 45% in size. Also: potency is read from the fitted curve at half-maximal effect. The procedure, abridged: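 HEK293-ACE2, overnight seeding; cpd 1 h, 37C/5% CO2; + SARS-CoV-2-S MLV PP (Wuhan-Hu-1, ΔC19); 48 h; Bright-Glo luminescence. Data normalised to S PP and bald PP wells.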
On the technique in general: qHTS replaces the single test concentration by a dilution series.

Assay [2] is described as follows: Primary qHTS to identify inhibitors of SARS-CoV-2 cell entry (AID 1645846). Also: nearly all actives have a fitted effect of over 45% in size. Also: potency is read from the fitted curve at half-maximal effect. Particulars: SARS-CoV-2 pseudovirus cell entry assay, luminescence; activity change, negative = inhibition: at 57.1 µM (top of the series) unless noted. Put shortly: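 Luminescence readout (Bright-Glo luciferase) 48 h after pseudoparticle addition. HEK293-ACE2 cells, 1500/well; compound pre-incubation 1 h; Normalized to spike PP and bald PP.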

The nature of assay [3]: VSVG counterscreen qHTS to identify inhibitors of SARS-CoV-2 cell entry (AID 1645847). Also: nearly all actives have a fitted effect of over 65% in size. Also: potency is read from the fitted curve at half-maximal effect. As to activity change, negative = inhibition: % is scaled to controls: 0 for no effect and ±100 for the full control effect. Put shortly: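 HEK293-ACE2 cells (Expi293F stably expressing human ACE2) were pretreated with compound for 1 h at 37 °C, then infected with MLV-based VSV-G pseudotyped particles for 48 h. Luciferase luminescence was normalized to VSV-G PP and bald PP wells.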
On the technique in general: A counterscreen serves to expose hits that act by an unwanted route or on another target.

Assay [4] in a line: Cytotoxicity counterscreen for inhibitors of SARS-CoV-2 cell entry (AID 1645845). Also: % is scaled to controls: 0 for no effect and ±100 for the full control effect; nearly all actives have a fitted effect of over 50% in size. Particulars: outcome: dose series up to 57.1 µM unless noted. Put shortly:
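Counterscreen run in the same HEK293-ACE2 line as the pseudotyped-particle entry assay, without particles. Viability after 48 h at 37 C was read as ATP luminescence, scaled between cell-containing and cell-free wells.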

A short description of assay [5]: Primary qHTS for inhibitors of nuclear receptor binding SET domain protein 2 (NSD2) in an isogenic RCH-ACV NSD2 p.E1099K mutant (9B) (AID 1645876; active = well fitted curve in the direction sought with a large enough effect; an effect the other way counts as inactive or inconclusive; also: % is scaled to controls: 0 for no effect and ±100 for the full control effect; nearly all actives have a fitted effect of over 70% in size).
A short description of assay [6]: Primary qHTS for inhibitors of nuclear receptor binding SET domain protein 2 (NSD2) in an RCH-ACV wild type WT cells (2C) (AID 1645877; active = well fitted curve in the direction sought with a large enough effect; an effect the other way counts as inactive or inconclusive; also: % is scaled to controls: 0 for no effect and ±100 for the full control effect; nearly all actives have a fitted effect of over 70% in size).
Assay [7] deals with Glutathione peroxidase 1 (Homo sapiens) (UniProt P07203). Nature of the assay: Primary qHTS Assay for Inhibitors of Recombinant Selenoprotein Glutathione Peroxidase 1 (GPX1) (AID 1845191; active = well fitted curve in the direction sought with a large enough effect; an effect the other way counts as inactive or inconclusive; also: nearly all actives have a fitted effect of over 65% in size). Put shortly: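 GR-coupled readout: NADPH consumption tracked by fluorescence, ex 340/em 450 nm, at t=0 and after 15 min at RT. Final mix 10 nM GPX1, 1 mM GSH, 0.5 mM CHP, 0.5 mM NADPH, 100 nM GR, 0.01% BSA, following 30 min enzyme–compound preincubation.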

The nature of assay [8]: qHTS drug screen for cell cycle checkpoint inhibitors in PARPi-resistant BRCA-mutant ovarian cancer cell lines. (AID 1963452). Particulars: PEO1/OlaR viability, CellTiter-Glo luminescence, 96 h, stronger effect = lower value. Put shortly: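 PEO1, PEO4 and PEO1/OlaR ovarian cancer cells, 600 per well, exposed 96 h at 37C to a dilution series. Viability read by CellTiter-Glo luminescence, normalized to DMSO and empty wells; activity summarized as Z-AUC.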

Inconclusive results are not listed. Active and inactive are the calls of the source. Unless noted, calls follow the shape of the full dose curve.

Glutathione peroxidase 1 (Homo sapiens), sequence (P07203 whole entry, looked up): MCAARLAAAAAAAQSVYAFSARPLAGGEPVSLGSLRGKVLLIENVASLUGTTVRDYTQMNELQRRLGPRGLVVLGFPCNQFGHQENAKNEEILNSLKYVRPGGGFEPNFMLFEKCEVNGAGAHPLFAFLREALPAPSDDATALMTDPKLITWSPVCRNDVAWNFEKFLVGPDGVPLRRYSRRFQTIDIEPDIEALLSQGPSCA

With `NC(=O)c1ccccc1Nc1ccnc(Nc2cccc(O)c2)n1`, the Potency was 9610 nM (active) in assay [1], 8910 nM (active) in assay [2] and 7640 nM (active) in assay [3].

For the molecule `CC#CC(=O)N1CC[C@@H](n2c(=O)n(-c3ccc(Oc4ccccc4)cc3)c3c(N)ncnc32)C1`, the Potency in assay [1] is 21500 nM (active). In assay [2], the activity change, negative = inhibition is -99%.

Turning to `CN1C(=O)[C@@H](NC(=O)c2cc(Cc3ccccc3)on2)COc2ccccc21`, the Potency result in assay [1], in assay [4] and in assay [3] was “inactive” each time.

In the case of `CCNC(=O)Nc1ccc(-c2nc3c(c(N4CCOC[C@@H]4C)n2)CCN(C2COC2)C3)cc1`, the Potency in assay [1] is 12100 nM (active); in assay [2] it was 10000 nM (active).

For `COc1cc(F)ccc1-c1ncnc(Nc2cccc(CS(C)(=N)=O)c2)n1` (stereo not given), the Potency in assay [1] is 3830 nM (active); in assay [3], 4290 nM (active).

In the case of `CNCCCOc1cc(F)c(-c2c(Cl)nc3ncnn3c2N[C@@H](C)C(F)(F)F)c(F)c1`, the Potency in assay [1] was 1210 nM (active); in assay [3], 121 nM (active). Further, the activity change, negative = inhibition in assay [2] is -85.4%.

Consider `COc1ccc(-c2ccc3c(N4CCOC[C@@H]4C)nc(N4CCOC[C@@H]4C)nc3n2)cc1CO`, for which the Potency in assay [1] is 681 nM (active); in assay [2], 1000 nM (active); in assay [3] it was 429 nM (active).

Consider `CC(=O)c1ccc2c(c1)c1cc(C(C)=O)ccc1n2CCNC(C)C`, for which the Potency in assay [1] is 54.1 nM (active); in assay [3] it was 136 nM (active).

For `O=C(CCCCCCC(=O)N/N=C/c1ccc(N(c2ccccc2)c2ccccc2)cc1)NO`, the Potency in assay [1] was 8790 nM (active); in assay [2], 3160 nM (active); in assay [3] it was 7840 nM (active).

For `C=CC(=O)Nc1cccc(Nc2nc(Nc3ccc(OCCOC)cc3)ncc2F)c1`, the Potency is 6810 nM (active) in assay [1] and 4820 nM (active) in assay [3]. Further, the Potency entry in assay [4] is “inactive”.

As to `C=CC(=O)N[C@H]1CN(c2nc(Nc3cn(C)nc3OC)c3ncn(C)c3n2)C[C@@H]1F`, the Potency entry in assay [1], in assay [4] and in assay [3] was “inactive” throughout.

Consider `Cn1cc(C2=C(c3cn(C)c4cc([N+](=O)[O-])ccc34)C(=O)NC2=O)c2ccccc21`, for which the Potency in assay [1] was 1710 nM (active); in assay [3] it was 1080 nM (active).

In the case of `O=c1[nH]c([C@@H]2CCCN2)nc2c1oc1ccc(Cl)cc12`, the Potency is 5410 nM (active) in assay [1] and 7640 nM (active) in assay [3].

Turning to `CN(C)CCCOc1ccc(-c2ccc3ncc4c(c3c2)n(C2CCOCC2)c(=O)n4C)cn1`, the Potency in assay [1] was 5910 nM (active); in assay [3], 2350 nM (active).

With `CN[C@H]1CN(c2ccc3c(=O)c(C(=O)O)cn(-c4nccs4)c3n2)C[C@@H]1OC`, the Potency in assay [1] is 555 nM (active); in assay [3] it was 622 nM (active).

`COc1cccc2c1C(=O)c1c(O)c3c(c(O)c1C2=O)C[C@@](O)(/C(CO)=N/NC(=O)CCCCCN1C(=O)C=CC1=O)C[C@@H]3O[C@H]1C[C@H](N)[C@H](O)[C@H](C)O1`: the Potency in assay [1] was 429 nM (active); in assay [2] it was 1000 nM (active); in assay [3], 341 nM (active).

As for `N#Cc1cccnc1N1CCN(C(=O)c2cccc(Cc3n[nH]c(=O)c4ccccc34)c2)CC1`, the figures for the Potency in assay [1] and in assay [3] were 68.1 nM (active) and 60.7 nM (active), respectively. Besides, the activity change, negative = inhibition in assay [2] is -93.1%.

For `CC[C@]12C=CCN3CC[C@@]4(c5cc([C@@]6(C(=O)OC)C[C@H]7C[C@@H](C(C)(F)F)CN(Cc8c6[nH]c6ccccc86)C7)c(OC)cc5N(C)[C@H]4[C@@](O)(C(=O)OC)[C@@H]1OC(C)=O)[C@@H]32`, the Potency was 359 nM (active) in assay [1] and 127 nM (active) in assay [3]. Moreover, in assay [2], the activity change, negative = inhibition was -76.7% [at 19 µM].

For the molecule `CCc1cc(C(N)=O)ccc1-n1nc(C(C)C)c2c(-n3cnc(-c4cnn(C)c4)c3)ccnc21`, the Potency in assay [1] is 10800 nM (active); in assay [3], 3040 nM (active).

For `Nc1nc(-c2nn(Cc3ccccc3F)c3ncccc23)ncc1C1CC1`, the figures for the Potency in assay [1] and in assay [3] were 5410 nM (active) and 12100 nM (active), respectively.

On to `C=CC(=O)N1CCC(Oc2cc3c(Nc4ccc(Cl)c(Cl)c4F)ncnc3cc2OC)CC1`, for which the Potency in assay [1] was 1360 nM (active); in assay [3], 961 nM (active). Besides, the Potency result in assay [4] is “inactive”.

With `COCCNCc1ccc(-c2cc3nccc(Oc4ccc(NC(=S)NC(=O)Cc5ccc(F)cc5)cc4F)c3s2)nc1`, the Potency in assay [1] was 3830 nM (active); in assay [3] it was 1360 nM (active).

For the molecule `O=C(/C=C\n1cnc(-c2cc(C(F)(F)F)cc(C(F)(F)F)c2)n1)NNc1cnccn1`, the figures for the Potency in assay [1], in assay [2] and in assay [3] were 3040 nM (active), 2820 nM (active) and 1710 nM (active), respectively.

On to `C[C@H]1[C@H](O)[C@@H](C)/C=C/C=C/CC/C=C/C=C/C=C/C=C/[C@H](O[C@@H]2O[C@H](C)[C@@H](O)[C@H](N)[C@@H]2O)C[C@@H]2O[C@](O)(C[C@@H](O)[C@H](O)CC[C@@H](O)C[C@@H](O)C[C@@H](O)CC(=O)O[C@H]1C)C[C@H](O)[C@H]2C(=O)O`, for which the Potency in assay [1] was 9610 nM (active). Also, the Potency entry in assay [4], in assay [5], in assay [6] and in assay [7] was “inactive” throughout. For the same molecule, the activity change, negative = inhibition in assay [2] was -39.7%. Moreover, the figures for the Z-AUC in assay [8], in assay [8] (measured here: PEO1 parental Z-AUC) and in assay [8] (measured here: PEO4 Z-AUC) were 1.03 (inactive), 0.678 and 1.2, respectively.

For the molecule `COc1ccc2[nH]c3c(c2c1)CCN[C@]31CS[C@@H]2c3c(OC(C)=O)c(C)c4c(c3[C@H](COC1=O)N1[C@@H]2[C@H]2c3c(cc(C)c(OC)c3O)C[C@@H]([C@@H]1O)N2C)OCO4`, the Potency in assay [1] is 4.4 nM (active); in assay [2], 631 nM (active); in assay [3], 3.5 nM (active).
